Results taken from the supplement of paper PMC6555819.

Tests used:
Assay in all cases: PBM binding z-score (relative to random genomic background probes); higher = stronger binding; sequences stand for … in GC…GCGATTGACAGCGTAGAATGAAGG
[1] = test system: FXR:RXRa (NR concentration 270 nM, RXRa partner concentration 90 nM)
In short: (§1)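 Ligand-free nuclear receptor dimers were applied to custom Agilent 4×180K protein-binding microarrays whose double-stranded probes carried direct-repeat seeds, single-nucleotide variants, half-site ablations and random human genomic background sequences in 34-nt variable regions. Incubation lasted 1 h. Binding z-scores were computed against the random background probes from regression-normalized fluorescence.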

[2] = test system: LXRa:RXRa (NR concentration 270 nM, RXRa partner concentration 90 nM)
In short: as §1

[3] = test system: LXRa homodimer (NR concentration 270 nM)
In short: as §1

[4] = test system: LXRb:RXRa (NR concentration 270 nM, RXRa partner concentration 90 nM)
In short: as §1

[5] = test system: LXRb homodimer (NR concentration 270 nM)
In short: as §1

[6] = test system: PPARa:RXRa (NR concentration 270 nM, RXRa partner concentration 90 nM)
In short: as §1

[7] = test system: PPARg:RXRa (NR concentration 180 nM, RXRa partner concentration 90 nM)
In short: as §1

[8] = test system: PPARg:RXRa 270nM:90nM, anti-RXR (NR concentration 270 nM, RXRa partner concentration 90 nM)
In short: as §1

[9] = test system: PPARg:RXRa 30nM:10nM, anti-RXR (NR concentration 30 nM, RXRa partner concentration 10 nM)
In short: as §1

[10] = test system: PPARg:RXRa 90nM:30nM, anti-RXR (NR concentration 90 nM, RXRa partner concentration 30 nM)
In short: as §1

[11] = test system: PPARg:RXRa DBDmut IVT, anti-RXR (DBD mutation: RXRa K156A/R161A, NR concentration 270 nM, RXRa partner concentration 90 nM)
In short: as §1

[12] = test system: PPARg:RXRa IVT, anti-PPARg (NR concentration 270 nM, RXRa partner concentration 90 nM)
In short: as §1

[13] = test system: PPARg DBDmut:RXRa IVT, anti-PPARg (DBD mutation: PPARg1 K132A/R137A, NR concentration 270 nM, RXRa partner concentration 90 nM)
In short: as §1

[14] = test system: PPARg DBDmut IVT, anti-PPARg (DBD mutation: PPARg1 K132A/R137A, NR concentration 270 nM)
In short: as §1

[15] = test system: PPARg homodimer (NR concentration 180 nM)
In short: as §1

[16] = test system: PXR homodimer (NR concentration 270 nM)
In short: as §1

[17] = test system: RARa:RXR (NR concentration 270 nM, RXRa partner concentration 90 nM)
In short: as §1

[18] = test system: RARa homodimer (NR concentration 270 nM)
In short: as §1

[19] = test system: RARb:RXRa (NR concentration 270 nM, RXRa partner concentration 90 nM)
In short: as §1

[20] = test system: PXR:RXRa (NR concentration 270 nM, RXRa partner concentration 90 nM)
In short: as §1

Row | Sequence | PBM binding z-score [1] | PBM binding z-score [2] | PBM binding z-score [3] | PBM binding z-score [4] | PBM binding z-score [5] | PBM binding z-score [6] | PBM binding z-score [7] | PBM binding z-score [8] | PBM binding z-score [9] | PBM binding z-score [10] | PBM binding z-score [11] | PBM binding z-score [12] | PBM binding z-score [13] | PBM binding z-score [14] | PBM binding z-score [15] | PBM binding z-score [16] | PBM binding z-score [17] | PBM binding z-score [18] | PBM binding z-score [19] | PBM binding z-score [20]
1 | CGTCTAAGTTCAAGGTAACGTAACAGAAAGCAGC | 4.08 | 3.47 | 1.01 | 2.01 | 0.51 | 3.18 | 1.39 | 2.11 | 0.885 | 1.69 | 0.796 | 1.09 | 0.251 | 0.258 | 1.64 | 2.9 | 2.09 | 0.625 | 3.79 | 
2 | ATATGTAGGTTACATGCGGGTCATTCAGGCTATG | 2.21 | 4.55 | 0.959 | 2.66 | 0.785 | 4.22 | 5.9 | 5.3 | 2.6 | 4.65 | 7.67 | 7.33 | 2.78 | 2.03 | 1.57 | 1.11 | 3.24 | 0.618 | 2.01 | 
3 | CCTACTGGGTCATTCAGAGGTCATTGATCATATG | 5.47 | 6.23 | 6.38 | 5.36 | 1.42 | 5.41 | 6.55 | 5.9 | 3.21 | 5.33 | 6.17 | 7.04 | 1.98 | 0.698 | 6.37 | 3.7 |  | 1.17 | 4.51 | 
4 | CGTCCAAGGTCAATGCGAGGTCAGTGAAAGCATT | 7.21 | 6.04 | 4.28 | 5.1 | 1.25 | 5.46 | 4.59 | 4.98 | 1.48 | 3.65 | 3.2 | 4.05 | 0.262 | -0.0151 | 6.13 | 4.68 |  | 1.33 | 5.4 | 
5 | CGAACTAGGTCATAGGACAGTGAAAGGCGACGTA | 3.51 | 2.47 | 0.169 | 1.66 | -0.283 | 5.07 | 9.06 | 7.62 | 6.41 | 7.72 | 7.81 | 8.5 |  | 0.801 | 1.9 | -0.212 | 2.17 | 0.173 | 3.5 | 1.2
6 | CGAACCAGGTCAAAGGACAGTGAAAGGCGACGTA | 5.18 | 3.73 | 0.284 | 2.63 | -0.254 | 5.27 | 7.61 | 7.03 | 4.9 | 6.76 | 4.57 | 5.82 |  | 0.805 | 1.1 | 0.537 | 2.82 | 0.116 | 3.86 | 2.07
7 | CGAACTAGGTCACCAGGACAGCGAAGAGGTTGGA | 3.93 | 2.11 | -0.245 | 1.55 | -0.88 | 4.91 | 8.61 | 6.98 | 4.85 | 6.78 | 7.82 | 8.67 |  | 0.871 | 2.15 | -0.232 | 2.32 | 0.196 | 4.21 | 1.34
8 | ATATGTAGGATATCGGGTCATTCAGTTTGCGCAT | 1.64 | 1.98 | 0.589 | 2.02 | 0.577 | 3.05 | 2.36 | 2.9 | 1.16 | 2.09 | 3.29 | 4.09 | 1.47 | 1.41 | 1.07 | 4.53 | 2.53 | 1.03 | 1.66 | 
